Assay [1] concerns the target human Vitamin D Receptor (VDR), VDR (gene 7421) (UniProt P11473). As to the kind of experiment: ATG_VDR_TRANS: Attagene TRANS-FACTORIAL HepG2 Assay for human Vitamin D Receptor (VDR) (AID 2283022; active = hit-call score of the fitted dose curve at least 0.9, where 1 is the maximum). Summed up:
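Transactivation by an exogenous VDR-Gal4 chimera in transiently transfected HepG2 cells was measured as reporter transcript level 24 hours after chemical treatment. RT-PCR products were analysed by capillary electrophoresis and fitted in the positive direction relative to DMSO.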

Assay [2] concerns the target human Thyroid Receptor alpha (THRa1), THRA (gene 7067) (UniProt P10827). Put plainly: ATG_THRa1_TRANS: Attagene TRANS-FACTORIAL HepG2 Assay for human Thyroid Receptor alpha (THRa1) (AID 2283014; active = hit-call score of the fitted dose curve at least 0.9, where 1 is the maximum). The gist of the method:
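Transcripts from GAL4-UAS-driven reporters, measured after 24 h compound exposure by RT-PCR plus capillary electrophoresis of 6-FAM-labeled fragments, were fitted for gain of signal relative to DMSO. Cells: transiently transfected HepG2 expressing NR-Gal4 chimeras.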

Read-out in assay [3]: E-selectin (Homo sapiens) (UniProt P16581)
Put plainly: BSK_3C_Eselectin: BioMAP Diversity Plus: 3C Assay for Eselectin Biomarker Activity (AID 2283015).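 For outcome: cell surface E-selectin protein quantified by ELISA 24 h after dosing.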 The settings on record: primary human endothelial cells (HUVEC); actives raise or lower the signal. Summed up: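 E-selectin ELISA readout, fitted bidirectionally relative to DMSO, taken 24 h post-dosing in HUVEC cultures of the 3C system. Overt cytotoxicity tracked with sulforhodamine B staining of parallel wells.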

Read-out in assay [4]: Interleukin-1 alpha (IL1a), IL1A (gene 3552)
As to the kind of experiment: BSK_BE3C_IL1a: BioMAP Diversity Plus: BE3C Assay for Interleukin-1 alpha (IL1a) Biomarker Activity (AID 2283016). The settings on record: primary human bronchial epithelial cells; actives raise or lower the signal. Summed up:
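Measured in human lung primary bronchial epithelial cells: IL-1a by ELISA at 24 h after dosing, with bidirectional fitting against DMSO.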

Read-out in assay [5]: Monocyte Chemoattractant Protein-1 (MCP1), CCL2 (gene 6347)
As to the kind of experiment: BSK_3C_MCP1: BioMAP Diversity Plus: 3C Assay for Monocyte Chemoattractant Protein-1 (MCP1) Biomarker Activity (AID 2283017). The settings on record: primary human endothelial cells (HUVEC); actives raise or lower the signal. Summed up:
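MCP-1 was measured by ELISA 24 h after dosing in primary HUVEC 3C cultures and fitted in both directions relative to DMSO; cytotoxicity was checked by SRB total-protein staining in parallel wells.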

Read-out in assay [6]: Monocyte Chemoattractant Protein-1 (MCP1), CCL2 (gene 6347)
Put plainly: BSK_4H_MCP1: BioMAP Diversity Plus: 4H Assay for Monocyte Chemoattractant Protein-1 (MCP1) Biomarker Activity (AID 2283018). The settings on record: primary human endothelial cells (HUVEC); actives raise or lower the signal. Summed up:
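Primary human umbilical vein endothelium is exposed to chemical for 24 h before MCP-1 is assayed by ELISA. Concentration-response fitted bidirectionally relative to DMSO.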

Read-out in assay [7]: Human Leukocyte Antigen - DR isotype (HLADR), HLA-DRA (gene 3122)
Put plainly: BSK_3C_HLADR: BioMAP Diversity Plus: 3C Assay for Human Leukocyte Antigen - DR isotype (HLADR) Biomarker Activity (AID 2283019).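 For outcome: ELISA of cell-surface HLA-DR on HUVEC 24 h after dosing.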 The note with it: primary human endothelial cells (HUVEC); actives raise or lower the signal. Summed up: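 Bidirectional fitting against DMSO was applied to the HLA-DR ELISA signal from human umbilical vein endothelial cells, 24 h post-dose. Cytotoxicity came from parallel SRB total-protein staining; 3C proliferation was counted by SRB at 48 h.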

Read-out in assay [8]: Interleukin-8 (IL8), CXCL8 (gene 3576)
As to the kind of experiment: BSK_3C_IL8: BioMAP Diversity Plus: 3C Assay for Interleukin-8 (IL8) Biomarker Activity (AID 2283020). The note with it: primary human endothelial cells (HUVEC); actives raise or lower the signal. The gist of the method:
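Using DMSO-treated wells as the baseline, bidirectional curve fitting was applied to ELISA-measured IL-8 from human umbilical vein endothelial cultures sampled 24 h after compound addition.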

Assay [9] in a line: BSK_3C_SRB: Viability Assessment in the BioMAP Diversity Plus: 3C Assay (AID 2283023).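 Note: fitted both ways against DMSO so a hit may be signal rise or drop.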 The note with it: primary human endothelial cells (HUVEC). The gist of the method: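 Cytotoxicity readout in parallel HUVEC 3C cultures: after 24 h compound exposure, cells fixed with 10% TCA, stained with 0.1% SRB and read at 560 nm. Gain or loss relative to DMSO fitted.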
Read-out in assay [10]: Matrix Metallopeptidase 1 (MMP1), MMP1 (gene 4312)
As to the kind of experiment: BSK_BE3C_MMP1: BioMAP Diversity Plus: BE3C Assay for Matrix Metallopeptidase 1 (MMP1) Biomarker Activity (AID 2283024). The note with it: primary human bronchial epithelial cells; actives raise or lower the signal. Summed up: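 In this multiplexed primary-cell system, human bronchial epithelium received chemicals for 24 h before an ELISA for MMP1. Values reflect bidirectional fits normalised to the DMSO baseline.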

Read-out in assay [11]: Pselectin, SELP (gene 6403)
Put plainly: BSK_4H_Pselectin: BioMAP Diversity Plus: 4H Assay for Pselectin Biomarker Activity (AID 2283026). The settings on record: primary human endothelial cells (HUVEC); actives raise or lower the signal. Summed up:
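Bidirectional fits against DMSO gave the endpoint. Cells: primary human umbilical vein endothelium, chemical-treated for 24 h before ELISA detection of P-selectin.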

A short description of assay [12]: BSK_4H_SRB: Viability Assessment in the BioMAP Diversity Plus: 4H Assay (AID 2283027).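 For AC50: curves fitted both ways versus DMSO so AC50 may be loss or gain.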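 Note: cells exposed to compound for 24 h before staining.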 The settings on record: primary human endothelial cells (HUVEC). Summed up: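 HUVEC, 24 h post-dose; 10% TCA fix, 0.1% SRB stain, A560 nm. Total protein = overt cytotoxicity, parallel to biomarker read. Bidirectional fit vs DMSO baseline.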
Assay [13] is described as follows: BSK_BE3C_SRB: Viability Assessment in the BioMAP Diversity Plus: BE3C Assay (AID 2283028).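 For AC50: fitted both ways so AC50 may mark signal gain or loss versus DMSO.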 The note with it: primary human bronchial epithelial cells. Summed up:
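Cytotoxicity read-out: SRB (0.1%) staining of TCA-fixed (10%) human lung bronchial epithelial cells, absorbance 560 nm, 24 h post-dosing. Curves fitted both directions relative to DMSO.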

Read-out in assay [14]: Thrombomodulin, THBD (gene 7056)
As to the kind of experiment: BSK_3C_Thrombomodulin: BioMAP Diversity Plus: 3C Assay for Thrombomodulin Biomarker Activity (AID 2283029). The note with it: primary human endothelial cells (HUVEC); actives raise or lower the signal. The gist of the method: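 In a multiplexed primary-cell system, human umbilical vein endothelium received chemical and was assayed 24 h later for thrombomodulin by ELISA. Parallel cultures were SRB-stained (0.1% SRB after 10% TCA fixation, read at 560 nm) to flag cytotoxicity.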

Read-out in assay [15]: Urokinase-type plasminogen activator receptor (uPAR), PLAUR (gene 5329)
Put plainly: BSK_4H_uPAR: BioMAP Diversity Plus: 4H Assay for Urokinase-type plasminogen activator receptor (uPAR) Biomarker Activity (AID 2283030). The note with it: primary human endothelial cells (HUVEC); actives raise or lower the signal. Summed up:
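uPAR level read by ELISA on HUVEC cultures (BioMAP 4H) 24 h post-dosing, analyzed for gain or loss relative to DMSO. Parallel SRB staining assessed overt cytotoxicity.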

Read-out in assay [16]: Monokine induced gamma interferon (MIG), CXCL9 (gene 4283)
Put plainly: BSK_3C_MIG: BioMAP Diversity Plus: 3C Assay for Monokine induced gamma interferon (MIG) Biomarker Activity (AID 2283021). The settings on record: primary human endothelial cells (HUVEC); actives raise or lower the signal. The gist of the method:
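ELISA-measured MIG in dosed HUVEC 3C cultures at 24 h, analysed by bidirectional fitting with DMSO defining baseline activity.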

Read-out in assay [17]: Vascular endothelial growth factor receptor 2 (Homo sapiens) (UniProt P35968)
As to the kind of experiment: BSK_4H_VEGFRII: BioMAP Diversity Plus: 4H Assay for Vascular endothelial growth factor receptor 2 (VEGFR2) Biomarker Activity (AID 2283031). The note with it: primary human endothelial cells (HUVEC); actives raise or lower the signal. Summed up: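 Measured by ELISA after 24 h of compound treatment: VEGFR2 on primary human umbilical vein endothelial cells, fitted in both directions relative to DMSO. Parallel cultures received SRB staining (560 nm) for overt cytotoxicity.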

Results filed as inconclusive are left out. The source made the active and inactive calls. Rule for the calls, unless noted: active = hit-call score of the fitted dose curve at least 0.9, where 1 is the maximum; inactive = score below 0.9.

Sequence of human Thyroid Receptor alpha (THRa1), THRA (gene 7067) (P10827 whole entry, looked up, the tested form may be a part): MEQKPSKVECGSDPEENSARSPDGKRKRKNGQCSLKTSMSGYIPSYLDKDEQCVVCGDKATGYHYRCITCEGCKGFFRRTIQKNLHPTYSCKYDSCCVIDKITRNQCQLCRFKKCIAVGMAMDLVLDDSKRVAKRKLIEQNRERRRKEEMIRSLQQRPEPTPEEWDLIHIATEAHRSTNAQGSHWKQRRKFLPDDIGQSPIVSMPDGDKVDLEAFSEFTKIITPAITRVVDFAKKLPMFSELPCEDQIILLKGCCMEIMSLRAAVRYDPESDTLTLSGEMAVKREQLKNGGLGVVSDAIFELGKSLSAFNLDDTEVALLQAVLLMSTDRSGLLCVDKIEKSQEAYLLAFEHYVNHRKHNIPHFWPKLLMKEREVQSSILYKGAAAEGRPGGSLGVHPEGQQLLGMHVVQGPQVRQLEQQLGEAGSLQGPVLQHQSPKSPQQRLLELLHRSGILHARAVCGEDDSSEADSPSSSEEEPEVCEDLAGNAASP
Sequence of human Vitamin D Receptor (VDR), VDR (gene 7421) (P11473 whole entry, looked up, the tested form may be a part): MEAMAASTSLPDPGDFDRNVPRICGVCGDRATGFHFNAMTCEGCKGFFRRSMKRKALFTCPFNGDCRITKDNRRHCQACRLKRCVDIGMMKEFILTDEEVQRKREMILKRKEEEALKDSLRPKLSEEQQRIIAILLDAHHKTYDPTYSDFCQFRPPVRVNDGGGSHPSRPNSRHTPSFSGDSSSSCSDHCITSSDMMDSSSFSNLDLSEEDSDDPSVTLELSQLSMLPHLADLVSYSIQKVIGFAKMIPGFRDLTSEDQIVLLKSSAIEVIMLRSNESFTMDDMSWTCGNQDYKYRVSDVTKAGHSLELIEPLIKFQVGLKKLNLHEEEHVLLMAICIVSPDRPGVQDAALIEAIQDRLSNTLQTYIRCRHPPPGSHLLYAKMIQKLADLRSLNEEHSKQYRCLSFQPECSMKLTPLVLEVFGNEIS
Sequence of E-selectin (Homo sapiens) (P16581 whole entry, looked up): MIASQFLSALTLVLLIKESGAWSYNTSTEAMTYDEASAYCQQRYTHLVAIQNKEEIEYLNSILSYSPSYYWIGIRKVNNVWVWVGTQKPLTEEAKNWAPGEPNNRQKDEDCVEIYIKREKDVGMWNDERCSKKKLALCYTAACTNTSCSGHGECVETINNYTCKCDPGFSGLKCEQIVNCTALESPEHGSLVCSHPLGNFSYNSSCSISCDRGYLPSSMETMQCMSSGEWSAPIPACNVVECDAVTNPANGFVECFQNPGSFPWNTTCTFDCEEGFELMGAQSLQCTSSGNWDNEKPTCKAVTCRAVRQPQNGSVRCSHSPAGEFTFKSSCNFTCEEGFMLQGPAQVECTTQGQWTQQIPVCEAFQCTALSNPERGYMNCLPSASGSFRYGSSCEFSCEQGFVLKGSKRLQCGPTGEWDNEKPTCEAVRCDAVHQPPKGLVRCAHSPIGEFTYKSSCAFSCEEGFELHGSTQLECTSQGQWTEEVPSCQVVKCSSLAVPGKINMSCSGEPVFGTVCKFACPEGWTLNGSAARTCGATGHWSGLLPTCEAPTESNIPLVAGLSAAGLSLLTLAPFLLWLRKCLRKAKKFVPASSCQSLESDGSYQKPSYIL

Consider `C=CC[N+](C)(C)CC=C`, for which the molecule was classed as inactive in [1].

For `O=Nc1ccc(Nc2ccccc2)cc1`, in assay [1], the outcome was inactive.

On to `COc1ccc(NC(=O)CC(C)=O)cc1`, for which the call in [1] was inactive.

For the molecule `C[C@]12CC[C@H]3[C@@H](CCC4=CC(=O)CC[C@@]43C)[C@@H]1CC[C@@H]2C(=O)CO`, the molecule was called inactive in assay [2] and in [1].

With `O=C1NC(=O)c2ccccc21`, the molecule was called inactive in assay [1].

In the case of `N#Cc1ccccc1`, the molecule was called inactive in assay [1].

On to `COc1cccc(OC)c1`, for which the result in [1] was inactive.

Turning to `C=CC(=O)NCOCC(C)C`, the call in assay [1] was inactive.

For the molecule `CC(=O)OCC=Cc1ccccc1`, the outcome in [1] was inactive.

For `OCCOCCOCCOCCO`, the call in assay [1] was inactive.

As to `O=C1OC2(c3cc(Br)c(O)c(Br)c3Oc3c2cc(Br)c(O)c3Br)c2c(Cl)c(Cl)c(Cl)c(Cl)c21`, the concentration at half-maximal activity (AC50) was 5060 nM (active) in [3]; 967 nM (active) in [4]; 4820 nM (active) in assay [5]; 1570 nM (active) in assay [6]; 2680 nM (active) in [7]; 13200 nM (active) in [8]. Also, the AC50 is 3570 nM (active) in assay [9]; 546 nM (active) in assay [10]; 2190 nM (active) in [11]; 3510 nM (active) in assay [12]; 608 nM (active) in [13]; 13200 nM (active) in [14]. Further, in assay [15], the AC50 is 1340 nM (active). Further, in [1], the call was inactive.

On to `OCCN1CCNCC1`, for which, in assay [1], the molecule was classed as inactive.

As for `CCCCC(CC)COC(=O)/C=C\C(=O)OCC(CC)CCCC` (stereo not given), the outcome in assay [3], in [4], in assay [5], in [6], in assay [7] and in assay [8] was inactive. Further, the outcome in [16], in assay [1], in assay [9], in [10], in assay [11] and in assay [12] was inactive. Moreover, the result in [13], in assay [14], in [15] and in assay [17] was inactive.

As to `CC(C)c1cccc(O)c1`, the molecule was classed as inactive in assay [2] and in assay [1].

Take `OCCOc1cccc(OCCO)c1`: the call in assay [2] and in assay [1] was inactive.

Regarding `O=C(O)CCCCC1CCSS1` (stereo not given), the molecule was classed as inactive in assay [1].

For `CC(=O)OCCOC(C)=O`, the outcome in assay [2] and in assay [1] was inactive.

On to `NCCCCCCN`, for which, in assay [1], the outcome was inactive.

As usually defined, the AC50 is the concentration at which the activity in the assay is half-maximal.

(Values after PubChem BioAssay (EPA / NIEHS).)
